NCOA1 inh: SRC1 coactivator transcriptional activity inhibitors, primary screen, cell-based, luminescence; HEK293 GAL4-SRC1 luciferase reporter; inhibition, % at 3.6 µM; 360,000 tested, 0.12% active; AID 588354, 2011;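 active = inhibition above the campaign mean plus 3 SD, with each screening campaign given its own cutoff, cut at about 60% in these data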
Gli-Sufu antag: Gli-Sufu pathway antagonists, primary screen, luciferase luminescence, Sufu-KO-LIGHT cells, uHTS. Sufu-KO-LIGHT fibroblasts, Gli luciferase reporter luminescence. inhibition, % at 5 µM. 340,000 tested, 0.74% active;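 active = inhibition above about 55%, limit read from the data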
NCOA3 inh: SRC3 coactivator transcriptional activity inhibitors, primary screen, cell-based, luminescence; 360,000 tested, 0.17% active; inhibition, % at 3.6 µM; AID 588352, 2011; HEK293 GAL4-SRC3 luciferase reporter;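 active = inhibition above a per-campaign cutoff, the mean of all compounds plus 3 SD, cut at about 60% in these data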;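 note: higher means less SRC3-driven luciferase light from the GAL4 reporter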
NCOA2 inhibitor: inhibition of GAL4-SRC2 driven luciferase reporter, primary screen, SRC2 inhibitor project, cell-based, luminescence. Nuclear receptor coactivator 2 (Homo sapiens), Q15596. HEK293 GAL4-SRC2 luciferase reporter. inhibition, % at 9 µM. 370,000 tested, 0.17% active. AID 651957, 2012;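 active = inhibition above the mean inhibition of all tested compounds plus 3 SD, set per campaign, cut at about 52% in these data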
NR2F2 inh: NR2F2 transcriptional activity inhibitors, primary screen, cell-based, luciferase reporter, HEK293T, luminescence; inhibition, % at 8.6 µM; AID 686940, 2013; COUP transcription factor 2 (Homo sapiens), P24468; 370,000 tested, 0.7% active; HEK293T NGFI-A luciferase reporter;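 active = inhibition above a per-plate cutoff, mean inhibition of test wells between control levels plus 3 SD, cut at about 38% in these data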;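 note: cells cotransfected with COUP-TFII expression vector driving the NGFI-A reporter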
Target sequence (P24468 whole entry, looked up): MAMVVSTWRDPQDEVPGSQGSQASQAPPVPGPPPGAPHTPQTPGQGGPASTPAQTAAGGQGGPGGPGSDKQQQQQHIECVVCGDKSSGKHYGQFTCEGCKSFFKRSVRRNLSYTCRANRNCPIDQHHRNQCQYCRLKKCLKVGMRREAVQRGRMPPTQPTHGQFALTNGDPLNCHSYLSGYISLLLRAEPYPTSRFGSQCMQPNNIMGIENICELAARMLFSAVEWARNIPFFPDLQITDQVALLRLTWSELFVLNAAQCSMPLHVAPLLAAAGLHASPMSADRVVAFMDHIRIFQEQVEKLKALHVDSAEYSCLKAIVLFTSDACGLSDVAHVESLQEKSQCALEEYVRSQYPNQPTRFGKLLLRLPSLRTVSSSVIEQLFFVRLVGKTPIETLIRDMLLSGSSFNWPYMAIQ
LRH-1 inv ag: LRH-1 (NR5A2) inverse agonists, primary screen, cell-based, luminescence, HEK293T, StAR-luciferase reporter | LRH-1 transfected, 24 h | AID 602396, 2012 | 360,000 tested, 0.13% active | Nuclear receptor subfamily 5 group A member 2 (Homo sapiens), O00482 | inhibition, % at 3.6 µM;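 active = inhibition above the mean inhibition of all tested compounds plus 3 SD, cut at about 73% in these data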
Gli antag conf: Gli-SUFU pathway antagonists, confirmation, single concentration, luciferase luminescence, Sufu-KO-LIGHT cells | 2,500 tested, 40% active | Gli luciferase reporter | shares compounds with Gli-Sufu antag | inhibition, % at 5 µM;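 active = mean inhibition at 5 µM reaching about 45%, limit read from the data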
SufuKO cytotox: cytotoxicity in Sufu-KO-LIGHT cells, confirmation, cytotoxicity control for Gli-SUFU antagonist project, cell-based, ATP luminescence, single concentration. shares compounds with Gli-Sufu antag. cytotoxicity, % at 5 µM. 2,500 tested, 32% active. AID 651994, 2013;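 active = mean cytotoxicity at 5 µM above about 25%, limit read from the data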;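 note: cells exposed to compound overnight for roughly 16 to 18 hours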
Wnt3a counter: Wnt3a reporter signal inhibition, confirmation, counter-screen for Gli-SUFU antagonist project, Wnt-LIGHT cells, luminescence, single concentration; shares compounds with Gli-Sufu antag; Wnt3a-driven luciferase reporter; inhibition, % at 6.25 µM; 2,500 tested, 20% active; AID 651995, 2013;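 active = mean inhibition above about 25%, limit read from the data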
Of the large screens only hits and unclear results are named; the others gave an inactive call (follow-up assays come after a bar, where shown). Rows were chosen to be rich in hits. Some 1.3% of all compounds tested hit in one or more screens of this group.

Cc1ccc(C)c(-c2csc(NC(=O)C3=COCCO3)n2)c1	Gli-Sufu antag 63 | Gli antag conf 63 | SufuKO cytotox inactive | Wnt3a counter inactive
C/C(=N\NC(=O)c1nnn(-c2nonc2N)c1CN(C)c1ccccc1)c1cccs1	none
O=C(CSC(=S)N1CCCC1)c1cc(Br)cc(Br)c1O	Gli-Sufu antag 85 (no result: NCOA1 inh, NCOA3 inh, LRH-1 inv ag) | Gli antag conf inactive | SufuKO cytotox inactive | Wnt3a counter inactive
C[C@@H]1CN([C@@H](C)CO)C(=O)c2cc(Br)cnc2O[C@@H]1CN(C)Cc1ccccn1	none (no result: NCOA1 inh, Gli-Sufu antag, NCOA3 inh, LRH-1 inv ag)
CCn1c(COc2ccc3c(c2)OCO3)nnc1SCC(=O)c1ccccc1	Gli-Sufu antag 67 | Gli antag conf inactive | SufuKO cytotox inactive | Wnt3a counter inactive
O=C(NN=C1CCCC1)c1ccc(O)cc1	none | Gli antag conf inactive | SufuKO cytotox inactive | Wnt3a counter inactive
CCOC(=O)CCCCCC(=O)Nc1ccc2c(c1)C(=O)N([C@@H](C)CO)C[C@H](C)[C@H](CN(C)C(=O)c1ccccc1)OCCCC[C@H](C)O2	none (no result: Gli-Sufu antag)
OC[C@@H]1CN(Cc2ccccc2)C[C@H](n2cnc3c(NCc4ccc(F)cc4)ncnc32)O1	none (no result: Gli-Sufu antag)
c1ccc(-c2c[nH]c3cccc(C4CCCCC4)c23)cc1	none (no result: NCOA1 inh, Gli-Sufu antag, NCOA3 inh, LRH-1 inv ag)
CCn1nc(C)c(CN2CCCC(C(=O)c3cccc(OC(C)C)c3)C2)c1C (stereo not drawn)	Gli-Sufu antag 71 | Gli antag conf inactive | SufuKO cytotox inactive | Wnt3a counter 40
Cc1cc(C)nc(NN2C(=O)/C(=C/c3ccc(O)cc3)SC2=S)n1	Gli-Sufu antag 56 (no result: NCOA2 inhibitor, NR2F2 inh) | Gli antag conf inactive | SufuKO cytotox inactive | Wnt3a counter inactive
O=C(N/N=C/c1cc(Cl)ccc1O)c1ccc(Br)cc1	Gli-Sufu antag 75.9, NCOA3 inh 66.0 | Gli antag conf 59.2 | SufuKO cytotox 28.9 | Wnt3a counter 58.1
Cc1nc2ccccc2nc(C)c1=NOCc1cccc(F)c1	Gli-Sufu antag 66 | Gli antag conf inactive | SufuKO cytotox inactive | Wnt3a counter inactive
CSc1ccc(-c2cnc(N3CCC(C(N)=O)CC3)s2)cc1	none (no result: NCOA1 inh, Gli-Sufu antag, NCOA3 inh, NCOA2 inhibitor, LRH-1 inv ag)
CC(N=C1NS(=O)(=O)c2ccccc21)C(=O)OCC(=O)N(C)C1CCS(=O)(=O)C1 (stereo not drawn)	Gli-Sufu antag 85.9 | Gli antag conf inactive | SufuKO cytotox inactive | Wnt3a counter inactive
CC(=O)c1cccc(NC(=O)CSc2ccc(-c3sc(C)nc3C)nn2)c1	none
COC(=O)C1=C(C)N(Cc2ccccc2C(F)(F)F)C(=NCc2ccc(OC)cc2)NC1c1ccccc1 (stereo not drawn)	none (no result: NCOA1 inh, Gli-Sufu antag, NCOA3 inh, LRH-1 inv ag)
C=CCNC(=O)c1ccccc1NC(=O)C1CCN(S(=O)(=O)c2ccc(SC)cc2)CC1	Gli-Sufu antag 66 | Gli antag conf inactive | SufuKO cytotox inactive | Wnt3a counter inactive
CCCCC1CCC(C(=O)OCC(=O)N(CCOC)c2c(N)n(Cc3ccccc3)c(=O)[nH]c2=O)CC1 (stereo not drawn)	none
COC(=O)C[C@@H]1CC[C@@H]2[C@H](COc3ccc(NC(=O)c4cccc(OC)c4)cc3C(=O)N2C)O1	none (no result: NCOA1 inh, Gli-Sufu antag, NCOA3 inh, LRH-1 inv ag)
COc1ccc2nc3sc(C(=O)N4CCN(C)CC4)cc3cc2c1	Gli-Sufu antag 94 | Gli antag conf inactive | SufuKO cytotox inactive | Wnt3a counter inactive
CNc1ccccc1C(C)(C)c1cc(-c2cccc(OC)c2)no1	Gli-Sufu antag 71 | Gli antag conf 76 | SufuKO cytotox 42 | Wnt3a counter inactive
Cc1ccc(C)c(N2CC(O)(c3cccs3)[N+]3=C2CCCC3)c1 (stereo not drawn)	Gli-Sufu antag 62 | Gli antag conf 50 | SufuKO cytotox 27 | Wnt3a counter inactive
O=C(Nc1cccc(C(F)(F)F)c1)C1CCN(S(=O)(=O)c2ccc(N3CCCC3=O)cc2)CC1	none | Gli antag conf 58 | SufuKO cytotox inactive | Wnt3a counter inactive
COc1nc(-c2ccc(Cl)cc2Cl)nc2ccccc12	none
O=C(Nc1ncc(Cc2ccc(SC(F)F)cc2)s1)c1ccc(OC(F)F)cc1	Gli-Sufu antag 60 | Gli antag conf 71 | SufuKO cytotox 66 | Wnt3a counter inactive
Cc1nc2ccccc2n1-c1nc(-c2ccco2)cc(C(F)(F)F)n1	Gli-Sufu antag 68 | Gli antag conf 78 | SufuKO cytotox inactive | Wnt3a counter 77
NN=C1c2ccccc2C(=O)C1C(=O)C(c1ccccc1)c1ccccc1 (stereo not drawn)	none
c1ccc(CNc2nc(-c3cccs3)nc3ccccc23)nc1	none
CCN(C(=O)CSc1nnc(-c2ccncc2)n1Cc1ccccc1)C1CCS(=O)(=O)C1 (stereo not drawn)	Gli-Sufu antag 58 | Gli antag conf inactive | SufuKO cytotox inactive | Wnt3a counter inactive
CCCS(=O)(=O)NC(=O)C1(C)CCCN(C(=O)c2cc(C)nn2C(C)(C)C)C1 (stereo not drawn)	none (no result: Gli-Sufu antag)
Cc1cc(C)c(C#N)c(SCC(=O)c2ccccc2)n1	none
Cc1sc2ncnc(N[C@@H](Cc3ccccc3)C(=O)O)c2c1C	none
CCOC(=O)c1c(CC(C)C)csc1NC(=O)COC(=O)c1cc(OC)c(OC)cc1[N+](=O)[O-]	Gli-Sufu antag 56 | Gli antag conf inactive | SufuKO cytotox inactive | Wnt3a counter inactive
CCN(CC)S(=O)(=O)c1ccc2c(c1)nc(CCC(=O)Nc1cccc(C(F)(F)F)c1)n2CC	none
O=C(Cn1cnc2c(NCc3ccccc3)ncnc21)N1CCN(c2ccccn2)CC1	none
COc1ccc(NS(=O)(=O)c2ccc(N/N=C(\C)c3ccncc3)c([N+](=O)[O-])c2)cc1	Gli-Sufu antag 66 | Gli antag conf 66 | SufuKO cytotox inactive | Wnt3a counter 35
CCc1cccc(NC(=O)C2CCCN2S(=O)(=O)c2cccc3cccnc23)c1 (stereo not drawn)	none | Gli antag conf inactive | SufuKO cytotox inactive | Wnt3a counter inactive
COC(=O)CCC(=O)Nc1sc(C)c(C)c1C(N)=O	none

Source: PubChem BioAssay (several laboratories)
